Results published in PubChem BioAssay.
Calls of active or inactive are those of the source.

Assays:
[1] = binders of probe aFSTL3 on microarray, primary screen, stem cell growth factor project, biochemical, small-molecule microarray, fluorescence 635/667 (AID 1064); details: higher = more signal;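 note: measures binding of the biotinylated anti-FSTL3 antibody to printed compounds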
[2] = binders from COS7 lysate, DM2A8 probe, primary screen, torsin A project, cell lysate, small-molecule microarray, fluorescence 635/667 (AID 1065); details: higher = more signal, COS7 lysate expressing mutant human TOR1A
[3] = binders of probe aFGF2 on microarray, primary screen, stem cell growth factor project, biochemical, small-molecule microarray, fluorescence 635/667 (AID 1067); details: higher = more signal;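 note: measures binding of biotinylated aFGF2 protein to printed compounds on slides; z-score merges feature fluorescence and signal-to-noise across triplicate slides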
[4] = binders of probe aFGF10 on microarray, primary screen, stem cell growth factor project, biochemical, small-molecule microarray, fluorescence 635/667 (AID 1071); details: higher = more signal;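 note: score merges 667 nm spot intensity and signal to noise from triplicate slides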
[5] = biological target: Neurogenic locus notch homolog protein 2 (Homo sapiens) (UniProt Q04721); assay: Notch2 binders on small-molecule microarrays, primary screen, biochemical, small-molecule microarray, 635 nm fluorescence, stem cell growth factors (AID 1073); details: Notch2 binding, higher = more signal
[6] = biological target: Pro-neuregulin-1, membrane-bound isoform (Homo sapiens) (UniProt Q02297); assay: NRG1 binders on small-molecule microarrays, primary screen, psychiatric disease protein project, biochemical, small-molecule microarray, fluorescence 635/667 (AID 1075); details: NRG1 binding, 635 nm fluorescence, higher = more signal;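 note: score combines 667 nm spot fluorescence with signal to noise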
Chain of Pro-neuregulin-1, membrane-bound isoform (Homo sapiens) (Q02297 whole entry, looked up, the tested form may be a part, canonical isoform): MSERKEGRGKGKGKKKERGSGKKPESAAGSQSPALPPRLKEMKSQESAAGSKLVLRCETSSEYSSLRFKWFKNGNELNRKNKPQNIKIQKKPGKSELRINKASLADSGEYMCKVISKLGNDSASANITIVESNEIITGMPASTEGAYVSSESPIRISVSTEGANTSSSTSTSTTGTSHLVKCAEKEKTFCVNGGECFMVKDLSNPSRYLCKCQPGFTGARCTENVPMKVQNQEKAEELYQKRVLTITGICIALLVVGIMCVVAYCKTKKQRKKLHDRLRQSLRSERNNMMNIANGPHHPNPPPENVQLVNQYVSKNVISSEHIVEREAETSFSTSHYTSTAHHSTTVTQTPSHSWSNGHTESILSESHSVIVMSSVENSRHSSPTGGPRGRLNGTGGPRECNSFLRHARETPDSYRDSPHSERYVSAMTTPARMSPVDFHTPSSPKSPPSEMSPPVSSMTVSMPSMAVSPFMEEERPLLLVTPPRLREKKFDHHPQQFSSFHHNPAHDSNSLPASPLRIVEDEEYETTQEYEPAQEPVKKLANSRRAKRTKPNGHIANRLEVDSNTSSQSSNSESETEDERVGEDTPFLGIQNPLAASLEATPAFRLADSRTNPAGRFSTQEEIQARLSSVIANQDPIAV

[7] = tested on: Neuregulin-1 EGF-like domain; assay: binders of neuregulin-1 EGF-like domain, primary screen, biochemical, small-molecule microarray, 635 nm fluorescence (AID 1081); details: small-molecule microarray binding, higher = more signal;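 note: binding of the protein to compounds printed on small-molecule microarray slides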
[8] = FRG1 promoter luciferase signal modulators, primary screen, FRG1 inhibition for FSHD, cell-based, C2C12 myotubes, firefly/Renilla luciferase, luminescence (AID 1084); details: higher = more signal, called active from +8 up or from −8 down
[9] = binders of probe aFST on microarray, primary screen, stem cell growth factor project, biochemical, small-molecule microarray, fluorescence 635/667 (AID 1086); details: higher = more signal;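 note: score merges 667 nm fluorescence with signal-to-noise of each printed compound spot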
[10] = binders of probe aHhip on microarray, primary screen, stem cell growth factor project, biochemical, small-molecule microarray, fluorescence 635/667 (AID 1087); details: higher = more signal;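 note: score merges spot fluorescence at 667nm with spot signal to noise ratio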
[11] = tested on: PRMT1 (protein arginine N-methyltransferase 1); assay: PRMT1 binders on small-molecule microarrays, primary screen, biochemical, small-molecule microarray, 635 nm fluorescence (AID 1088); details: small-molecule microarray binding, higher = more signal;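 note: binding of Prmt1 protein to compounds spotted on small-molecule microarray slides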
[12] = yeast growth modulation, basal conditions, primary screen, YJM789 clinical isolate, OD600, 24 h (AID 1089);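 note: growth of clinical yeast isolate S. cerevisiae YJM 789 seeded 1000 cells per well; test concentration not given here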; details: S. cerevisiae YJM789 growth, higher = more signal, called active from +8 up or from −8 down
[13] = fission yeast growth modulation, primary screen, strain 972, OD600, 24 h, no modulator (AID 1090);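 note: basal condition with compound alone and no growth modifier present; test concentration not given here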; details: S. pombe 972 growth, higher = more signal, called active from +8 up or from −8 down
[14] = S. cerevisiae growth modulation with rapamycin, primary screen, strain BY4716, OD600, 96 h (AID 1091); details: higher = more signal, called active from +8 up or from −8 down; note: test concentration not given here
[15] = biological target: Torsin-1A-interacting protein 2 (Homo sapiens) (UniProt Q8NFQ8); assay: LULL1 binders on small-molecule microarray, primary screen, cell lysate, human LULL1 lysate, 635/667 nm fluorescence (AID 1092); details: hLULL1 lysate binding, 635 nm fluorescence, higher = more signal;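 note: probe is lysate of COS7 cells overexpressing human LULL1; score merges per-feature 667 nm fluorescence with signal-to-noise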
Chain of Torsin-1A-interacting protein 2 (Homo sapiens) (Q8NFQ8 whole entry, looked up): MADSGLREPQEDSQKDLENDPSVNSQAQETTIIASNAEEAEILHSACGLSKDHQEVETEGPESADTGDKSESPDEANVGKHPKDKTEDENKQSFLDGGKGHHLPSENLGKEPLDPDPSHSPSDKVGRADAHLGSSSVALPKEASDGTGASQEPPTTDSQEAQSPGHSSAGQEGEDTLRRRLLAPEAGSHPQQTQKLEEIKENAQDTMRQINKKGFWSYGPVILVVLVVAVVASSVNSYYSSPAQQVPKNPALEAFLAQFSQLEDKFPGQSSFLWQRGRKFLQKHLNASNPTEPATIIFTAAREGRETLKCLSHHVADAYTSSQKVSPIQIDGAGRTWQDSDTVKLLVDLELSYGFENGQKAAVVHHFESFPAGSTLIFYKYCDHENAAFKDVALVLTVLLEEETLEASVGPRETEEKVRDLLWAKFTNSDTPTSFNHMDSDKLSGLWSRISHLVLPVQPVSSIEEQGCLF

[16] = E. coli growth modulation, two-sided OD650, primary screen, E. coli filamentation project, strain DRC41, 24 h (AID 1093); details: OD650, 24 h, higher = more signal, called active from +8 up or from −8 down;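 note: MC1000 strain lacking acrAB efflux and sulA so SOS filamentation is blocked; test concentration not given here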
[17] = small-molecule microarray binders of probe aLefty2, primary screen, biochemical, biotinylated probe, 635/667 nm fluorescence (AID 1094); details: higher = more signal;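 note: score merges spot fluorescence near 667 nm with spot signal-to-noise ratio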
[18] = tested on: Noggin (protein binding on small-molecule microarray); assay: Noggin binders on small-molecule microarray, primary screen, biochemical, 635/667 nm fluorescence (AID 1095); details: 635 nm fluorescence, higher = more signal;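 note: score merges 667 nm feature fluorescence with signal to noise over triplicate slides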
[19] = biological target: Neurogenic locus notch homolog protein 3 (Homo sapiens) (UniProt Q9UM47); assay: NOTCH3 binders on small-molecule microarray, primary screen, biochemical, 635/667 nm fluorescence (AID 1096); details: NOTCH3 binding, 635 nm fluorescence, higher = more signal
Chain of Neurogenic locus notch homolog protein 3 (Homo sapiens) (Q9UM47 whole entry, looked up): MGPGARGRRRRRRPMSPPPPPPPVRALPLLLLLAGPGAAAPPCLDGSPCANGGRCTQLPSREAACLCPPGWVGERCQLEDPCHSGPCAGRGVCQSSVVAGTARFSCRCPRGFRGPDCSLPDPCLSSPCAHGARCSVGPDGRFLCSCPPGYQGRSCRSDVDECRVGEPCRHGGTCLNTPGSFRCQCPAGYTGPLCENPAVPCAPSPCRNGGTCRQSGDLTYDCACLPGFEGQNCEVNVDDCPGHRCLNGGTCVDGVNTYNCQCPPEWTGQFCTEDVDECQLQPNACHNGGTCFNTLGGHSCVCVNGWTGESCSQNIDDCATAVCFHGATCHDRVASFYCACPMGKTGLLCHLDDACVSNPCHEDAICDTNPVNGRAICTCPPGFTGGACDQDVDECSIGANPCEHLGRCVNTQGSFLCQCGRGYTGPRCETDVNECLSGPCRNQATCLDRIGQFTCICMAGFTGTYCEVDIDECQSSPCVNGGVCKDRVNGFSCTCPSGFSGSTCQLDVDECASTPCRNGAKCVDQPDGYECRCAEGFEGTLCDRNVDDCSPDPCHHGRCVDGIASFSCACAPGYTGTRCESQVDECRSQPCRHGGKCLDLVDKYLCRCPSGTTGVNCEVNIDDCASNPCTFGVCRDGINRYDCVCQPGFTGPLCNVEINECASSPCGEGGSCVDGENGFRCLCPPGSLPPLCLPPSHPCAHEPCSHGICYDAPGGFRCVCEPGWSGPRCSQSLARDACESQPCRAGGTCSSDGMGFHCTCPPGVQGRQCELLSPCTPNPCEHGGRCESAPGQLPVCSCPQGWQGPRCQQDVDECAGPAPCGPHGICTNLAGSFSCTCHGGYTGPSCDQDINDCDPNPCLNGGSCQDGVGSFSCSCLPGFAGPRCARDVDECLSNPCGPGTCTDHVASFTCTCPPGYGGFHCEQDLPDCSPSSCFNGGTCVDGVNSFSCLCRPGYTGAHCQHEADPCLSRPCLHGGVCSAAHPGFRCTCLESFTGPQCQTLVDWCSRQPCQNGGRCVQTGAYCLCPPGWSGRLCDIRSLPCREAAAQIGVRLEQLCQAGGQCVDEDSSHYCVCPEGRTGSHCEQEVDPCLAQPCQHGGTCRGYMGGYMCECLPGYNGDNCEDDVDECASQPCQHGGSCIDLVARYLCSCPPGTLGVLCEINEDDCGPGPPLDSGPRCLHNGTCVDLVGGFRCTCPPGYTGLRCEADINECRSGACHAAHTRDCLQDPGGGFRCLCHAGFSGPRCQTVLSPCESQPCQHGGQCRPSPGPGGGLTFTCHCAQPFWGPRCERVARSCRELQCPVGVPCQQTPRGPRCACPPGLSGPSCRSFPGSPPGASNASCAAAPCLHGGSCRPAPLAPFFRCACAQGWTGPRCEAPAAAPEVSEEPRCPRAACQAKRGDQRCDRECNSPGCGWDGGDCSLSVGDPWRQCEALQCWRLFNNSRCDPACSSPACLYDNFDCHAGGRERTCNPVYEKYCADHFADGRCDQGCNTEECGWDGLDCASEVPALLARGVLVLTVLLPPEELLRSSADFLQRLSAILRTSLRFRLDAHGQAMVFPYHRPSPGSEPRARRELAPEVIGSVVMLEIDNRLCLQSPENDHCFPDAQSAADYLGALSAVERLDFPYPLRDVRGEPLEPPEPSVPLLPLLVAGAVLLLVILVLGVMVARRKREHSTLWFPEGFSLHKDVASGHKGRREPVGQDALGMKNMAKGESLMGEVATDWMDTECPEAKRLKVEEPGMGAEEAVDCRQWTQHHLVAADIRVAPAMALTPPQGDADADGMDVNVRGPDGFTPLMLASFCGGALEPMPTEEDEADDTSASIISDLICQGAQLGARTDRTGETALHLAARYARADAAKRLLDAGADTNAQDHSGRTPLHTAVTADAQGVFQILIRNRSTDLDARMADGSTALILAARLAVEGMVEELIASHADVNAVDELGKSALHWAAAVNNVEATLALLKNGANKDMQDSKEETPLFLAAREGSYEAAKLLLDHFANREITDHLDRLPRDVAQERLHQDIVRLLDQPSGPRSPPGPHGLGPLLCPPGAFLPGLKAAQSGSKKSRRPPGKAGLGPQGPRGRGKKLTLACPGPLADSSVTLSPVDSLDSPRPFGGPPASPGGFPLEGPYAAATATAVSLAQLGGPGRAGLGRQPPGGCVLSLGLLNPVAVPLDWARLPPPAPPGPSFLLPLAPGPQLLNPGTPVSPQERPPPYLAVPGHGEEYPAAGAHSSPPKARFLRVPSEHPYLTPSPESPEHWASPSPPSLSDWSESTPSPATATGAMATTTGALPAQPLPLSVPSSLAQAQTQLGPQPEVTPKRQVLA

[20] = small-molecule microarray binders of probe aEGFR, primary screen, biochemical, biotinylated probe, 635/667 nm fluorescence (AID 1097); details: higher = more signal;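 note: probe is a biotinylated anti-EGFR antibody binding compounds printed on slides; score combines fluorescence near 667 nm and signal to noise of each spot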

Compound | composite z-score [1] | composite z-score [2] | composite z-score [3] | composite z-score [4] | composite z-score [5] | composite z-score [6] | composite z-score [7] | z-score [8] | composite z-score [9] | composite z-score [10] | composite z-score [11] | z-score [12] | z-score [13] | z-score [14] | composite z-score [15] | z-score [16] | composite z-score [17] | composite z-score [18] | composite z-score [19] | composite z-score [20]
CCOC(=O)[C@H]1C/C=C/C[C@H](C(=O)OCC)C(=O)O[C@H]2[C@@H](OC)O[C@H](CO)[C@@H](OC(=O)CCc3ccccc3)[C@@H]2OC1=O | -0.146 | -0.267 | 0.461 | -0.485 | -1.08 | 0.815 | -0.0615 | -1.26 (inactive) | -0.555 | -0.169 | 0.182 | 0.491 (inactive) | -1.29 (inactive) | 15.2 (active) | 0.0772 | -0.677 (inactive) | -0.132 | 0.0226 | 0.01 | -0.314
O=C1OCCC=C[C@H]2OC34C=CCN(c5ccc(Cl)cc5)C(=O)[C@H]3N(CCCCCO)C(=O)[C@@H]4C12 (stereo not given in full) | 0.418 | 1.77 | -0.116 | -0.112 | 0.0387 | 1.48 | 1.44 | -0.997 (inactive) | -0.149 | -0.0708 | 0.536 | -0.579 (inactive) | -1.99 (inactive) | -0.54 (inactive) | 2.68 | 1.71 (inactive) | 0.0636 | -0.261 | 0.0841 | -0.0671
CN(C)C(=O)[C@@]1(Cc2ccccc2N=[N+]=[N-])COC(c2ccc(OCCCO)cc2)=N1 | 0.541 | 0.33 | 0.0493 | 1.02 | 0.687 | 1.05 | 1.33 | -0.927 (inactive) | 0.495 | 0.0349 | 1.37 | -1.85 (inactive) | -7.64 (inactive) | 0.337 (inactive) | 3.33 | 1.84 (inactive) | 0.072 | 0.577 | 0.481 | 0.553
